Laboratory results published in PubChem BioAssay (NCATS).
Records with an inconclusive call do not appear. Values without a mark were called inactive. Calls come from the whole dose curve; as a rule, active = well fitted curve in the direction sought with a large enough effect; inconclusive = small, poorly fitted or top-dose-only effect, or another doubt; inactive = no such curve, though single readings can be large; an effect the other way counts as inactive or inconclusive.

biological target: Aldehyde dehydrogenase, mitochondrial (Homo sapiens) (UniProt P05091); assay: qHTS for Inhibitors of the Aldehyde Dehydrogenase Family (ALDH2) Primary screen (AID 2061308); settings: ALDH2 enzyme inhibition qHTS, 1536-well; series mostly up to 56 µM; activity change, negative = inhibition: at the top concentration;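 note: plate controls were vehicle for no effect and reference inhibitor for full effect; nearly all actives have a fitted effect of over 55% in size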

| Structure (SMILES) | activity change, negative = inhibition |
| --- | --- |
| CCN1C(=O)c2ccccc2C1Nc1ccc(OCCN2CCCCC2)cc1 (stereo unspecified) | 1.59% |
| CC1(C)CC[C@@]2(C(=O)O[C@@H]3O[C@H](CO)[C@@H](O)[C@H](O)[C@H]3O)C(C1)C1=CCC3[C@@]4(C)CC[C@@H](O[C@@H]5O[C@H](C(=O)O)[C@@H](O[C@@H]6OC[C@@H](O)[C@H](O)[C@H]6O)[C@H](O[C@@H]6OC[C@](O)(CO)[C@H]6O)[C@H]5O)C(C)(C)C4CC[C@@]3(C)[C@]1(C)C[C@H]2O (stereo partly specified) | 7.32% [at 16.9 µM] |
| COc1c(OC2OC(CO)C(O)C(O)C2O)ccc(O)c1C(=O)OCc1ccccc1O[C@@H]1O[C@H](CO)[C@@H](O)[C@H](O)[C@H]1O (stereo partly specified) | 0.162% [at 16.9 µM] |
| CC(=O)OC1CC(C)C2(CCC3(CC(=O)OC3O)O2)C2(C)CCCC(C)(C)C12 (stereo unspecified) | 0.786% [at 28 µM] |
| C[C@@H]1O[C@@H](O[C@@H]2[C@@H](O)[C@H](O[C@H]3[C@H](O[C@H]4CC[C@@]5(C)C(CC[C@]6(C)C5CC=C5[C@@H]7CC(C)(C)CC[C@]7(C(=O)O[C@@H]7O[C@H](CO)[C@@H](O)[C@H](O)[C@H]7O[C@@H]7O[C@@H](C)[C@H](O[C@@H]8O[C@@H](C)[C@H](O)[C@@H](O)[C@H]8O)[C@@H](O)[C@H]7O)CC[C@]56C)[C@@]4(C)CO)O[C@H](C(=O)O)[C@@H](O)[C@@H]3O)O[C@H](CO)[C@H]2O)[C@H](O)[C@H](O)[C@H]1O (stereo partly specified) | 7.29% [at 11.2 µM] |
| CC(=C\C(C)O)/C=C(\C)C(=O)CC1CC(CC(N)=O)CC(=O)O1 (stereo unspecified) | -4.89% |
| C=C1[C@H](OC(C)=O)[C@H]2[C@@H](OC(C)=O)C(C)C[C@]2(OC(C)=O)C(=O)[C@H](C)/C=C/C(C)(C)C(=O)[C@H](OC(=O)C(C)C)[C@H]1OC(C)=O (stereo partly specified) | 1.88% [at 16.9 µM] |
| C=CC1(C)CC(OC(=O)/C(C)=C\COC(C)=O)C(C(=C)C(=O)O)C(O)C1C(=C)CO (stereo unspecified) | -11.3% [at 28 µM] |
| C=C1C(=O)OC2/C=C(\CO)CC/C=C(\C=O)C(OC)C(OC(=O)C(C)CC)C12 (stereo unspecified) | 0.114% [at 28 µM] |
| Cc1cc(N2CCCCC2)nc2ccccc12 | 0.414% |
| CCCCS(=O)(=O)N[C@@H](Cc1ccc(OCCCCC2CCNCC2)cc1)C(=O)O | -7.09% |

biological target: Retinaldehyde dehydrogenase 3 (Homo sapiens) (UniProt P47895); assay: qHTS for Inhibitors of the Aldehyde Dehydrogenase Family (ALDH1A3) Primary screen (AID 2061315); settings: ALDH inhibition qHTS; series mostly up to 56 µM; activity change, negative = inhibition: at the top concentration;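 note: plate controls were DMSO vehicle for no effect and reference inhibitor for full effect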

| Structure (SMILES) | activity change, negative = inhibition |
| --- | --- |
| CC1(CCOC2OC(CO)C(O)C(O)C2O)CCC23OC2(C1)C(O)CC1C(C)(C(=O)O)CCCC13C (stereo unspecified) | 18.7% [at 28 µM] |
| C=C1CC[C@H]2[C@@H](/C=C(\C)C(=O)[C@@]3(OC(C)=O)C[C@H](C)[C@H](OC(C)=O)[C@@H]3[C@H]1OC(C)=O)C2(C)C | 2.51% [at 28 µM] |
| CC(=O)C1=C(O)C=C2Oc3c(C(C)=O)c(O)c(C)c(O)c3[C@]2(C)C1=O | -6.78% |
| CCC(C)C(C(=O)O)N1Cc2c(OCC=C(C)C)c(C)c(OC)c(C(=O)O)c2C1=O (stereo unspecified) | 2% [at 28 µM] |
| CC1COC2(OC3CC4C5CC(O[C@@H]6O[C@H](C)[C@@H](O[C@@H]7O[C@@H](C)[C@H](O)[C@@H](O)[C@H]7O)[C@H](O)[C@H]6O)C6CC(O)CCC6(C)C5CCC4(C)C3C2C)C(O)C1 (stereo partly specified) | 0.859% [at 16.9 µM] |
| CC1(C)CC[C@]2(C(=O)O)CC[C@]3(C)C(=CCC4[C@@]5(C)CC[C@H](O[C@@H]6O[C@H](C(=O)O)[C@@H](O)[C@H](O)[C@H]6O)C(C)(CO)C5CC[C@]43C)C2C1 (stereo partly specified) | 5.99% [at 16.9 µM] |
| COC(=O)CC(O)CC(O)/C=C/c1c(C)ccc2c1C(O)CC(C)C2 (stereo unspecified) | 4.99% |
| C[C@@H]1C(=O)O[C@H]2C[C@]34[C@H]5C[C@@H](C(C)(C)C)[C@]36[C@@H](OC(=O)[C@H]6O)O[C@]4(C(=O)O5)[C@]21O | -1.33% [at 28 µM] |
| Cc1occc(=O)c1O[C@@H]1O[C@H](CO[C@@H]2OC[C@](O)(CO)[C@H]2O)[C@@H](O)[C@H](O)[C@H]1O | 0.13% [at 28 µM] |
| COc1cc(CO)cc(OC)c1O[C@@H]1O[C@H](CO)[C@@H](O)[C@H](O)[C@H]1O | -19.1% |
| O=C(OCC12OC1C=CC(OC(=O)c1ccccc1)C2O)c1ccccc1 (stereo unspecified) | 13.1% |
| CN1CCc2cc3c(cc2C(=O)Cc2cc4c(cc2C1)OCO4)OCO3 | 6.65% |
| CC1OC(OC2C(CO)OC(OCC3OC(OC(=O)C45CCC(C)(C)CC4C4=CCC6C7(C)CCC(OC8OC(CO)C(O)C(OC9OC(CO)C(O)C(O)C9O)C8O)C(C)(C)C7CCC6(C)C4(C)CC5)C(O)C(O)C3O)C(O)C2O)C(O)C(O)C1OC1OC(CO)C(O)C(O)C1O (stereo unspecified) | 7.19% [at 11.2 µM] |
| COc1cc(/C=C/C(=O)OC2CC(OC(C)=O)C(OC(C)=O)C3C2CCC2C(=O)OC(c4ccoc4)CC23C)ccc1O[C@@H]1O[C@H](CO)[C@@H](O)[C@H](O)[C@H]1O (stereo partly specified) | 12% [at 16.9 µM] |
| C=C1C2CCC3CC2(CC(O)C2(O)C1CC(OC1OC(CO)C(O)C(O)C1O)C2(C)C)CC3(C)O (stereo unspecified) | -19.8% [at 28 µM] |
| CC(=O)OCC1OC(O[C@H]2CC[C@]34C[C@]35CC(O)[C@]3(C)[C@@H]([C@H](C)CC/C=C(\C)C(=O)O)C(O)C[C@@]3(C)C5CC[C@H]4C2(C)C)C(O)C(O)C1OC1OCC(O)C(O)C1O (stereo partly specified) | 10.8% [at 16.9 µM] |
| CC1(C)CC[C@]2(C(=O)O[C@@H]3O[C@H](CO)[C@@H](O)[C@H](O)[C@H]3O)CC[C@]3(C)C(=CCC4[C@@]5(C)C[C@@H](O)[C@H](O)[C@](C)(C(=O)O)C5CC[C@]43C)C2C1O (stereo partly specified) | 12.1% [at 16.9 µM] |
| C=C1CCC(OC(C)=O)C2(C)CC3OC(=O)C(C)=C3CC12 (stereo unspecified) | -10% |
| COc1cccc(C)c1C(=O)O[C@@H]1C[C@H](O[C@H]2[C@H](O)C[C@H](O[C@@H]3CCC[C@H]4[C@H]3C=C[C@@H]3CCCC/C=C/[C@H]5C=C(C(=O)O)[C@@H](C)C[C@@]56OC(=O)C(=C6O)OC(=O)[C@@]34C)O[C@@H]2C)O[C@H](C)[C@H]1O | -16.3% [at 16.9 µM] |
| COCC(=O)N1CCc2cc(-c3csc(NC(=O)c4cc(OC)cc(OC)c4)n3)ccc21 | -12.1% |

| Structure (SMILES) | activity change, negative = inhibition |
| --- | --- |
| CNS(=O)(=O)c1ccccc1Nc1nc(Nc2ccc(N3CCN(C)CC3)cc2OC)ncc1Cl | 32.2% |
| Nc1nc2c(ncn2CCC(CO)CO)c(=O)[nH]1 | 0.891% |
| COc1cc(O)cc(C)c1C(=O)O[C@@H]1[C@H](O)[C@@H](CO)O[C@H]1n1ccc(=O)[nH]c1=O | -14.5% [at 28 µM] |
| CC(=O)O[C@H]1[C@H](C)[C@@H](O)[C@H]2[C@@H]1C=C(C(=O)O)[C@H]1C[C@@H]3[C@H]([C@H]21)[C@H]1C(=O)O[C@@H]2CC[C@@]3(C)O[C@]1(O)[C@@H]2C | 5.4% [at 28 µM] |
| C=C[C@H]1[C@H](O[C@@H]2O[C@H](CO)[C@@H](O)[C@H](O)[C@H]2O)OC=C2C(=O)OCC[C@]21O | 2.55% |
| CC1(C)C[C@@H]2[C@H](C1)[C@@]1(C)C[C@]13C(O)OC[C@]3(O)[C@H]2O (stereo partly specified) | 7.97% |
| OC[C@H]1O[C@@H](OC[C@H]2O[C@@H](OCc3ccccc3)[C@H](O)[C@@H](O)[C@@H]2O)[C@H](O)[C@@H](O)[C@@H]1O | -8.47% [at 28 µM] |
| C=CC(C)(O)CC/C=C(\C)C(=O)OCC1OC(OC2CCC3(C)C(CCC4(C)C3CC=C3C5CC(C)(C)C(O)CC5(C(=O)O)CCC34C)C2(C)C)C(O)C(OC2OC(CO)C(O)C(OC3OC(CO)C(O)C(OC4OC(COC5OC(CO)C(O)C(O)C5O)C(O)C(O)C4O)C3O)C2O)C1O (stereo unspecified) | -5.36% [at 11.2 µM] |
| C[C@]12CC[C@@H]3c4ccc(O)cc4CC[C@H]3[C@@H]1C[C@@H](O[C@@H]1O[C@H](C(=O)O)[C@@H](O)[C@H](O)[C@H]1O)[C@@H]2O | 0.285% |
| CCN1C(=O)c2ccccc2C1Nc1ccc(OCCN2CCCCC2)cc1 (stereo unspecified) | -16.2% |
| CC1(C)CC[C@@]2(C(=O)O[C@@H]3O[C@H](CO)[C@@H](O)[C@H](O)[C@H]3O)C(C1)C1=CCC3[C@@]4(C)CC[C@@H](O[C@@H]5O[C@H](C(=O)O)[C@@H](O[C@@H]6OC[C@@H](O)[C@H](O)[C@H]6O)[C@H](O[C@@H]6OC[C@](O)(CO)[C@H]6O)[C@H]5O)C(C)(C)C4CC[C@@]3(C)[C@]1(C)C[C@H]2O (stereo partly specified) | -6.49% [at 16.9 µM] |
| COc1c(OC2OC(CO)C(O)C(O)C2O)ccc(O)c1C(=O)OCc1ccccc1O[C@@H]1O[C@H](CO)[C@@H](O)[C@H](O)[C@H]1O (stereo partly specified) | -24.8% [at 16.9 µM] |
| CC(=O)OC1CC(C)C2(CCC3(CC(=O)OC3O)O2)C2(C)CCCC(C)(C)C12 (stereo unspecified) | 15.2% [at 28 µM] |
| C[C@@H]1O[C@@H](O[C@@H]2[C@@H](O)[C@H](O[C@H]3[C@H](O[C@H]4CC[C@@]5(C)C(CC[C@]6(C)C5CC=C5[C@@H]7CC(C)(C)CC[C@]7(C(=O)O[C@@H]7O[C@H](CO)[C@@H](O)[C@H](O)[C@H]7O[C@@H]7O[C@@H](C)[C@H](O[C@@H]8O[C@@H](C)[C@H](O)[C@@H](O)[C@H]8O)[C@@H](O)[C@H]7O)CC[C@]56C)[C@@]4(C)CO)O[C@H](C(=O)O)[C@@H](O)[C@@H]3O)O[C@H](CO)[C@H]2O)[C@H](O)[C@H](O)[C@H]1O (stereo partly specified) | -3.36% [at 11.2 µM] |
| CC(=C\C(C)O)/C=C(\C)C(=O)CC1CC(CC(N)=O)CC(=O)O1 (stereo unspecified) | 0.153% |
| C=C1[C@H](OC(C)=O)[C@H]2[C@@H](OC(C)=O)C(C)C[C@]2(OC(C)=O)C(=O)[C@H](C)/C=C/C(C)(C)C(=O)[C@H](OC(=O)C(C)C)[C@H]1OC(C)=O (stereo partly specified) | 16.7% [at 16.9 µM] |
| C=CC1(C)CC(OC(=O)/C(C)=C\COC(C)=O)C(C(=C)C(=O)O)C(O)C1C(=C)CO (stereo unspecified) | 1.93% [at 28 µM] |
| C=C1C(=O)OC2/C=C(\CO)CC/C=C(\C=O)C(OC)C(OC(=O)C(C)CC)C12 (stereo unspecified) | -27.3% [at 28 µM] |
| Cc1cc(N2CCCCC2)nc2ccccc12 | 2.05% |
| CCCCS(=O)(=O)N[C@@H](Cc1ccc(OCCCCC2CCNCC2)cc1)C(=O)O | -15.5% |
